Data taken from paper PMC4336329 (PLoS ONE, 2015).
The campaign covered roughly 310,000 compounds. About 14,000 (4.5%) showed an effect of 50% or more. The effect is printed as a negative number. The sample holds strong results, similar compounds and a random draw of the others, so the mix is not that of the screen.

These compounds were tested against human ether-à-go-go-related gene (hERG) potassium channel (human, UniProt Q12809) (assay: primary screen, population patch clamp on CHO cells stably expressing hERG; higher = less effect of the substance).
Chain of human ether-à-go-go-related gene (hERG) potassium channel (Q12809 whole entry, looked up): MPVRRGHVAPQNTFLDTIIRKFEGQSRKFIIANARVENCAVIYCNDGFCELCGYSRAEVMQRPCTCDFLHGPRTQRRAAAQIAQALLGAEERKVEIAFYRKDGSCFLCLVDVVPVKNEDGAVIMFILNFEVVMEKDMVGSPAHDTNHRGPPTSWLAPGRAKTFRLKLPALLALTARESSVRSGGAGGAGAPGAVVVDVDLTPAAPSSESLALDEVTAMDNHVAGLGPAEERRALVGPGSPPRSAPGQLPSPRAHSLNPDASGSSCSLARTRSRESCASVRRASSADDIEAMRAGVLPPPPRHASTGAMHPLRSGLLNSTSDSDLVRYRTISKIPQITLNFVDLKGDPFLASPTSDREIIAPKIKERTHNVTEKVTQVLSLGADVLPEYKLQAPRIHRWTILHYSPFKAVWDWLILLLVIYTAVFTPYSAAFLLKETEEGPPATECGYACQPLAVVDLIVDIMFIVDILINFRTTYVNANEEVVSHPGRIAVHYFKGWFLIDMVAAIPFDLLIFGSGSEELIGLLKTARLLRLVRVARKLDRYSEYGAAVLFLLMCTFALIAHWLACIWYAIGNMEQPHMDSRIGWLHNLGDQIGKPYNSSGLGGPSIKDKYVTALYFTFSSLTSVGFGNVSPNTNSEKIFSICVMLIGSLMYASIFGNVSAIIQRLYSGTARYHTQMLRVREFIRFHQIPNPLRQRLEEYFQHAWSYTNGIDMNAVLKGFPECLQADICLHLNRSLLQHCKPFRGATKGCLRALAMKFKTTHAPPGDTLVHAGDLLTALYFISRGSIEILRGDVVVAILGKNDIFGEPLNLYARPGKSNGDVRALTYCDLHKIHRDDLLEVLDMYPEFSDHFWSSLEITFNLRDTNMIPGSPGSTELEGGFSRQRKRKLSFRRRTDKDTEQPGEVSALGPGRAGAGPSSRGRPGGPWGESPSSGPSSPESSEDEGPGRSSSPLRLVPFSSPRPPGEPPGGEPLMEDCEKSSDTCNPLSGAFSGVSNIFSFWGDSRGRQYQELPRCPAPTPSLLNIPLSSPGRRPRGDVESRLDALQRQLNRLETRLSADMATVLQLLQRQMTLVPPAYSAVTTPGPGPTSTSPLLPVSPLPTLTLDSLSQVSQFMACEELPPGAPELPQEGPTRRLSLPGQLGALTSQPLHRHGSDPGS
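Note: peak tail current of the secondary pulse compared with the same well before compound.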

Row | SMILES | hERG current change (%, negative = inhibition) at 10uM [%]
1 | CN(C)c1ccc(C2Nc3ccccc3C(=O)N2NS(C)(=O)=O)cc1 (stereo not shown) | 14.2
2 | Cc1cc(C)nc(N/N=C/c2ccc([N+](=O)[O-])o2)n1 | 2.14
3 | Cc1ccc(CNc2ccc3c(c2)ncn3C(C)(C)C)cc1 | -72.5
4 | O=C(O)C1C(=O)NCC1c1ccccc1 (stereo not shown) | 10.6
5 | Cc1ccc2nc(SCC(=O)Nc3cccc([N+](=O)[O-])c3)[nH]c2c1 | -11.7
6 | Cc1ccc(NC(=O)COC(=O)CCc2c[nH]c3ccccc23)c(C)c1 | 9.87
7 | N#C/C(=C\c1ccc(OCc2ccc(Br)cc2)cc1)C(=O)Nc1cccc(C(=O)O)c1 | 17.8
8 | CC(=O)N1c2ccc([N+](=O)[O-])cc2NC(=O)CC1C (stereo not shown) | 22.2
9 | O=S(=O)(Nc1ccc2c(c1)nc1n2CCN(Cc2ccccc2)C1)c1ccc(Cl)cc1 | -2.38
10 | c1ccc2[nH]c(NCCCN3CCOCC3)nc2c1 | -6.61
11 | CC(/C=N\NC(=O)CN1CCN(S(=O)(=O)c2ccc(C)cc2)CC1)=C\c1ccccc1 | -68.1
12 | CN(C)c1cc(NC(=O)CNC(C)(C)CC(C)(C)C)c2ccccc2n1.O=C(O)C(=O)O | -69.9
13 | COc1ccc(C(=O)Cn2nc(CNc3ccc(Br)cc3)[n+]3c2CCCCC3)cc1.[Br-] | 15.4
14 | Cc1ccc(C)c(N2CCN(C(=O)Cc3c(C(=O)O)[nH]c4ccc(Cl)cc34)CC2)c1 | 10.1
15 | O=C(O)c1ccc(N/N=C/c2ccc(-c3cccc(Cl)c3)o2)cc1 | 8.51
16 | COc1cccc(N/N=C/c2cccc(Br)c2O)c1 | -11.1
17 | O=C(Cn1cccc1C(=O)c1ccccc1)NCc1ccc(Cl)cc1 | 18.7
18 | Cc1ccc(C(=O)NCC(=O)OCc2nnc(-c3ccc([N+](=O)[O-])cc3)o2)s1 | -67.3
19 | CCOc1ccc(/C(O)=C2/C(=O)C(=O)N(CCN(CC)CC)C2c2ccco2)cc1 (stereo not shown) | -10
20 | CCCn1c(N)c(C(=O)CSc2n[nH]c(-c3ccc(C)cc3)n2)c(=O)[nH]c1=O | 22.2
21 | CCOC(=O)c1cc(C#N)c(N2CCNCC2)nc1C(F)(F)F | -12.3
22 | O=C(CCl)NNc1nc(-c2ccccc2)c2cc(Cl)ccc2n1 | 1.46
23 | COC(=O)c1c(NC(=O)C(C)(C)C)sc2c1CCN(Cc1ccccc1)C2.Cl | -34.7

Row | SMILES | hERG current change (%, negative = inhibition) at 10uM [%]
24 | CCOc1ccc(/C=C(\C#N)C(=O)c2c(C)[nH]c3ccccc23)cc1OC | -4.5
25 | Cn1cccc1C(=O)NC(=O)COC(=O)c1ccccc1O | -6.93
26 | COc1ccc(Cc2nc3ccc(C(=O)N(C)CCn4ccnc4)cc3o2)cc1OC | 15.5
27 | CSc1nnc(C)c(=O)n1COC(=O)c1ccc(S(=O)(=O)N2CCCC2)cc1 | -22.8
28 | N=c1c2c3c(sc2nc2n1CCC2)CCCC3 | -28.9
29 | CC(C)OCCCNC(=O)CN1CCN(Cc2ccc(Cl)cc2)C1=O | 11.6
30 | Cc1ccccc1NC(=O)c1ccc(Cl)c(NC(=O)c2ccncc2)c1 | -32.1
31 | COc1ccc([C@H]2CC(=O)C=C(c3ccc4ncccc4c3)C2)cc1 | -3.25
32 | Cc1ccc(CN2CCN(Cc3cn(C)nc3C)CC2CCO)o1 (stereo not shown) | 12.4
33 | O=C(CN1CCN(c2ccccc2)CC1)Nc1ccc(Oc2ccccc2)cc1 | 15.6
34 | O=C(OCC(=O)N1CCN(C(=O)c2ccco2)CC1)c1ccccc1C(=O)c1ccc(Cl)cc1 | -64.8
35 | C=CCC1(Nc2ccccc2)CC(C)N(C)CC1C.O=C(O)C(=O)O (stereo not shown) | -21.1
36 | O=C(COC(=O)c1ccc2c(c1)OCCO2)NCCC1=CCCCC1 | -10.8
37 | Cc1cccc(NC(=O)CNC(=O)CN2CCN(C)CC2)c1C | 7.6
38 | C/C(=N\NC(=O)COc1ccc(C(C)(C)C)cc1)c1ccc(N2CCOCC2)cc1 | 5.99
39 | CN(C)CCN(C(=O)c1ccc2ccccc2c1)c1nc2c(F)cc(F)cc2s1.Cl | 3.41
40 | CCN(CC)CCOC(=O)c1ccc(N)cc1.Cl | 2.06
41 | COc1ccccc1NC(=O)C1=C(C)Nc2nc(CCCO)nn2C1c1ccc2c(c1)OCO2 (stereo not shown) | 7.42
42 | Cc1ccc(C2=CC(=O)C[C@H](c3ccc(Cl)cc3)C2)cc1 | 8.09
43 | COc1ccccc1NC(=O)Nc1nc(CC(=O)Nc2cccc(F)c2)cs1 | -3.26
44 | CNC(=O)CSc1nccn1Cc1ccc(Cl)cc1 | -64.9
45 | Cc1sc2nc(CN3CCOCC3)nc(Oc3ccc(NC(=O)c4ccco4)cc3)c2c1C | -38.9
46 | COc1ccc(N(CC(O)CN2CCCCC2)S(=O)(=O)c2ccc(C)cc2)cc1 (stereo not shown) | -78.6

Row | SMILES | hERG current change (%, negative = inhibition) at 10uM [%]
47 | CCc1ccc(C(O)(CNCc2ccccc2)c2ccccc2)cc1 (stereo not shown) | -41.6
48 | Cc1cccc(-n2nnnc2SCC(=O)Nc2ccc(N3CCN(C)CC3)cc2)c1 | -55
49 | COc1cccc(CN(C)C(=O)Nc2cccc(C(F)(F)F)c2)c1OC | -4.73
50 | CCN1CCn2c3c(c4cc(C)ccc42)CCCC31 (stereo not shown) | -54.2
51 | C/C(=N\NC(=O)COc1ccc(C)cc1C(C)C)c1ccc(-n2ccnc2)cc1 | -33.4
52 | C=CCn1c(CCNC(=O)c2cccs2)nnc1SCC(=O)Nc1cccc(C(C)=O)c1 | 7.23
53 | OCCN(Cc1ccccc1)Cc1ccc(Cl)cc1Cl | -14
54 | CC(CCc1ccc(O)cc1)NCCc1ccc(O)c(O)c1.Cl (stereo not shown) | -13.9
55 | COC(=O)c1cc(-c2ccccc2)sc1NC(=O)CN1C(=O)c2ccccc2C1=O | 15.9
56 | COc1cccc(N2CCN(C(=O)NC3CCCCC3)CC2)c1 | 2.57
57 | CCOc1ccc(C(=O)Nc2ccc(N3CCN(C)CC3)cc2)cc1 | -50.2
58 | CC(=O)Nc1ccc(S(=O)(=O)NC(C)c2ccccc2)cc1 (stereo not shown) | 13.2
59 | COc1cc(OC)c(C(=O)Nc2cc(Cl)ccc2-n2cncn2)cc1OC | -55
60 | Cc1csc(NC(=O)Cc2ccccc2[N+](=O)[O-])n1 | 8.85
61 | O=C1COc2ccc(C(=O)COC(=O)c3ncc(Cl)c(Cl)c3Cl)cc2N1 | 36.6
62 | N#Cc1ccc(C(=O)N2CCN(S(=O)(=O)c3ccc(Br)s3)CC2)cc1 | -63.5
63 | CCOC(=O)C1=NN(c2ccccc2)C2=NC(C)=C(C(=O)OC)C(c3cccs3)N12 (stereo not shown) | -5.66
64 | COc1ccccc1NC(=O)CN(Cc1ccco1)C(=O)c1ccc(Cl)nc1 | -28.4
65 | COC(=O)[C@@H]1C[C@@H]2CC[C@@H](O)C[C@@H]2N1Cc1ccc(Cl)cc1 | 23.7
66 | NC(=O)c1ccc(C(F)(F)F)n(Cc2c(Cl)cccc2Cl)c1=O | 25.1
67 | O=C(COc1ccc(Br)cc1Cl)NC(=S)N1CCc2ccccc21 | 21.7
68 | O=C1OC(Nc2cc(Br)cc3cccnc23)c2ccccc21 (stereo not shown) | -9.92
69 | COc1ccc(CCNC(=O)CSc2nc(=O)n3cccc(C)c3n2)cc1OC | 15.8

Row | SMILES | hERG current change (%, negative = inhibition) at 10uM [%]
70 | Fc1ccc2c(c1)Sc1ccc(Cl)cc1CC2N1CCN(CCC2OCCO2)CC1 (stereo not shown) | -8.68
71 | O=C(CN1CCCCCC1)Nc1ccc(F)c(F)c1.O=C(O)C(=O)O | -22.4
72 | O=C(COc1ccccc1Cl)Nc1ccc(CN2CCCCC2)cc1 | -33.7
73 | Cc1ccc(NC(=O)Cn2ccsc2=N)c([N+](=O)[O-])c1.Cl | 35.1
74 | Cc1cc(C(=O)N/N=C/c2ccc(OC(=O)c3ccccc3Br)cc2)n[nH]1 | 3.23
75 | Fc1cc(Br)ccc1NC(=S)NCCc1ccccc1 | -1.43
76 | CCOc1ccc(S(=O)(=O)N2CCOCC2)cc1NC(=O)CSCC(=O)Nc1ccc(C)cc1 | -18.2
77 | Cc1ccc(NC(=O)CSc2nnc(C3CC3)n2CC2CCCO2)cc1C (stereo not shown) | -24
78 | Cc1ccc(CNC(=O)/C=C/C(=O)O)cc1 | -15.4
79 | COc1ccc2c(Cl)c(C(N)=O)sc2c1 | 1.91
80 | COc1cc(O)c(NC(C)=O)c2nonc12 | 11.2
81 | O=[N+]([O-])c1ccc(CSc2nnc3ccccn23)cc1 | -57.2
82 | COC(=O)Cn1c(=O)c(=O)n(CC(=O)OC)c2ccccc21 | 22.7
83 | Cc1ccc(N2C(=O)CC(=O)NC2=O)c(C)c1 | 17.2
84 | C=CCn1c(SCc2c(C(=O)OC)sc(N)c2C(=O)OC)nnc1-c1ccc(Cl)cc1 | -58.1
85 | CCOC(=O)C1(CCOc2ccccc2)CCN(Cc2ccc(O)c(OC)c2)CC1 | -75.4
86 | Cc1onc(-c2ccccc2Cl)c1C(=O)Nc1nc2ccc(S(C)(=O)=O)cc2s1 | -2.5
87 | CCOC(=O)CNC(=S)N(Cc1cccs1)C1CCCC1 | -5.82
88 | COc1cc(C(=O)NCCCNc2ccc([N+](=O)[O-])cc2)cc(OC)c1OC | -57.6
89 | CNC(C)Cc1ccccc1Sc1ccc(O)cc1.Cl (stereo not shown) | -66.7
90 | O=C(Cc1c(F)cccc1Cl)NCCc1c[nH]c2ccccc12 | 8.99
91 | CCOc1ccc(Nc2cc(C)nc(N3CCOCC3)n2)cc1 | 0.875
